# Results published in PubChem BioAssay AID651593 (National Center for Advancing Translational Sciences (NCATS), 2012).
# Screen size: about 1,100 compounds; about 860 (78%) were called active. About 19% were inconclusive and are not listed. Calls follow the shape of the dose curve; as a rule, active = well fitted activation curve with a large enough effect; inconclusive = small, poorly fitted or top-dose-only effect; inactive = flat fitted curve, though single readings scatter. So high a share suggests a set chosen from earlier hits. The list shows a part of the results.
# Experiment: qHTS of Nrf2 Activators: Hit Validation in Primary Assay; also: nearly all actives have a fitted effect of over 70% in size
# Conditions: Nrf2/ARE reporter cell assay; Potency: activation; series mostly up to 46.1 µM
# How it was run: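 AREc32 cells stably carrying an ARE-driven firefly luciferase, plated overnight, then exposed 24 h at 37 °C to compounds at several concentrations. ARE activation read as luminescence with Steady-Glo after 30 min at room temperature.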
# Potency is read from the fitted curve at half-maximal effect.
row,SMILES,Potency
1,Cc1nn(C)c(C)c1/C=C(/C(=O)C(C)(C)C)n1cncn1,11.6 µM (active)
2,Cn1c(=O)c(C(=O)NNC(=O)c2ccccc2F)c(O)c2ccccc21,2.31 µM (active)
3,c1ccc(-c2noc(-c3cccnc3)n2)cc1,2.59 µM (active)
4,CCC1C/C(=C/c2cccs2)C(=O)/C(=C/c2cccs2)C1 (centres undefined),2.31 µM (active)
5,COc1ccccc1NC(=O)/C=C\c1ccco1,1.84 µM (active)
6,COc1ccc(OC)c(/C=C(\C#N)c2nc(-c3ccc(F)cc3)cs2)c1,2.59 µM (active)
7,CSc1ccccc1NC(=O)c1cc(-c2cccs2)on1,2.91 µM (active)
8,Cc1ccc(Cc2c(-c3ccco3)nc3c(C)cc(Br)cn23)cc1,20.6 µM (active)
9,O=C(/C=C/c1ccco1)Nc1ccccc1N1CCCCC1,1.16 µM (active)
10,O=C1C(=Cc2cccc(Cl)c2)Cc2ccccc21,4.61 µM (active)
11,O=C(Nc1ncnc2sc3c(c12)CCC3)c1ccco1,0.291 µM (active)
12,Cc1cccc(CC2S/C(=N/N=C/c3ccco3)NC2=O)c1 (centres undefined),0.206 µM (active)
13,CCn1c(/C=C/c2ccccc2F)nc2ccccc2c1=O,2.31 µM (active)
14,N/C(=N\OC(=O)c1ccccc1Cl)c1ccncc1,9.2 µM (active)
15,O=C(/C=C/c1ccccc1)Nc1nc(-c2cccs2)ns1,2.59 µM (active)
16,CCOC(=O)c1ccccc1N/C=C/C(=O)c1ccccc1,3.26 µM (active)
17,N#Cc1c(NC(=O)c2ccc([N+](=O)[O-])o2)sc2c1CCC2,3.66 µM (active)
18,O=C(/C=C/c1ccco1)Nc1cccc(S(=O)(=O)N2CCOCC2)c1,8.2 µM (active)
19,Clc1cccc(Cc2c(-c3ccccc3)nc3c4ccccc4ccn23)c1,11.6 µM (active)
20,O=C(NNC(=O)C12CC3CC(CC(C3)C1)C2)c1cccc([N+](=O)[O-])c1,inactive
21,O=C(Oc1cccc(-c2cnc3ccccc3n2)c1)c1ccco1,3.26 µM (active)
22,CC(=O)Nc1cc2oc3ccccc3c2cc1[N+](=O)[O-],2.59 µM (active)
23,CCSc1ncc(Cl)c(C(=O)Nc2ccccc2)n1,4.61 µM (active)
24,Brc1ccccc1/C=N/Nc1ccccn1,6.51 µM (active)
25,O=C1CC(C(=O)Nc2ccc(Cl)c(Cl)c2)S/C(=N\N=C\c2ccco2)N1 (centres undefined),0.731 µM (active)
26,NC(=O)c1nc(Nc2ccccc2)sc1NC(=O)c1c(F)cccc1F,2.59 µM (active)
27,O=C(Nc1ccc2ccccc2c1)c1ccc(Br)o1,2.91 µM (active)
28,Cc1ccc(S(=O)(=O)c2cc3ccccc3oc2=O)cc1,8.2 µM (active)
29,COc1nc2ccc(C)cc2cc1-c1noc(-c2ccccc2)n1,2.59 µM (active)
